Where “and” joins values, the source holds several entries; their conditions need not be identical. Equal entries are not always repeated. This is part of a sample that, as a whole, favours compounds with a hit. Of some 83,000 tested, about 20% had one in any assay.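 Testing used 96-well plates and a 48-hour single-concentration exposure. Example: -40 means 40% of the starting cells died.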 Calls of active or inactive are those of the source. How the source made its calls: active means growth percent below 10; inactive means the rest.

Common to all, as to assay: NCI-60 one-dose screen, 48 h (100 = growth as untreated, 0 = no growth, -100 = all killed)
Common to all, as to conditions: 10 µM unless noted

Experiment [1] concerns DU-145 prostate.
The test system of experiment [2] is K-562 leukemia.
Experiment [3] concerns MALME-3M melanoma.
The test system of experiment [4] is MDA-MB-231 breast.
Experiment [5] relates to RXF 393 renal.
The test system of experiment [6] is SF-268 CNS.
Experiment [7] concerns SF-295 CNS.
In experiment [8] the test system is SF-539 CNS.
Experiment [9] has as its system UACC-257 melanoma.
For experiment [10], the system named is M14 melanoma.
Experiment [11] deals with HCT-15 colon.
The subject of experiment [12] is HT29 colon.
The test system of experiment [13] is SNB-75 CNS.
Experiment [14] deals with SNB-19 CNS.
Experiment [15] has as its system U251 CNS.
Experiment [16] concerns PC-3 prostate.
For experiment [17], the system named is SK-MEL-5 melanoma.
Experiment [18] concerns UACC-62 melanoma.
Experiment [19] relates to LOX IMVI melanoma.
For experiment [20], the system named is SK-MEL-28 melanoma.

As to `COc1ccc2[nH]c(=O)c(CSc3ccccc3Nc3nccc(-c4ccc(C(F)(F)F)cc4)n3)cc2c1`, the growth in experiment [1] was 27.3% (inactive); in [2] it was 19.5% (inactive); in experiment [3], 47.4% (inactive); in experiment [4], 31.6% (inactive); in experiment [5], -41.2% (active); in experiment [6], 19.5% (inactive). The growth in [7] was 5.31% (active); in [8], 0.901% (active); in experiment [9], 50.3% (inactive); in [10], 52.3% (inactive); in experiment [11], 12.9% (inactive); in experiment [12] it was 4.71% (active). Besides, the growth was -5.5% (active) in experiment [13]; 33.7% (inactive) in [14]; 22.5% (inactive) in experiment [15]; 3.44% (active) in experiment [16]; 48.8% (inactive) in experiment [17]; 47.9% (inactive) in experiment [18]. Also, the growth in experiment [19] is 7.62% (active); in [20], 51.4% (inactive).
For `COc1ccc(-c2cc(C(=O)N=Nc3c(O)[nH]c4ccc(Cl)cc34)c3ccccc3n2)cc1OC`, the growth was 126% (inactive) in [1]; 109% (inactive) in [2]; 105% (inactive) in [3]; 90.9% (inactive) in [4]; 104% (inactive) in experiment [5]; 118% (inactive) in experiment [6]. Moreover, the growth in experiment [7] was 101% (inactive); in experiment [8] it was 101% (inactive); in experiment [9], 115% (inactive); in [10] it was 89.2% (inactive); in experiment [11] it was 101% (inactive); in experiment [12], 117% (inactive). For the same molecule, the growth in experiment [13] was 118% (inactive); in [14], 97.1% (inactive); in [15], 100% (inactive); in experiment [16] it was 103% (inactive); in experiment [17], 111% (inactive); in experiment [18], 89.8% (inactive). In addition, the growth in [19] was 90.9% (inactive); in experiment [20], 110% (inactive).
As to `O=C1N/C(=N\c2nccs2)S/C1=C\c1ccc([N+](=O)[O-])cc1`, the growth in [1] is 39.9% (inactive); in experiment [2], 13.3% (inactive); in experiment [3], 28.4% (inactive); in experiment [4], 10.8% (inactive); in experiment [5], 8.41% (active); in [6] it was 19.9% (inactive). For the same molecule, the growth in [7] is 15% (inactive); in experiment [8], 4.72% (active); in [9], 8.51% (active); in [10] it was 5.66% (active); in experiment [11], 16% (inactive); in experiment [12] it was 17.2% (inactive). The growth in [13] was 34.1% (inactive); in experiment [14], 9.41% (active); in experiment [15], 7.89% (active); in [16], 17.6% (inactive); in experiment [17], -8.09% (active); in experiment [18] it was 2.3% (active). Moreover, the growth in experiment [19] was 12.5% (inactive); in experiment [20] it was 6.49% (active).
Turning to `COc1ccc2[nH]cc(-c3cc4nc(-c5cn(C)c6ncccc56)cc(N)n4n3)c2c1`, the growth in experiment [1] is 9.07% (active); in [2], -31.7% (active); in [3] it was -60.6% (active); in experiment [4] it was -58.4% (active); in experiment [5], -62.3% (active); in experiment [6] it was 32.8% (inactive). In addition, the growth in experiment [7] is -71.4% (active); in experiment [8], -93.6% (active); in [9], 72.7% (inactive); in experiment [10], -49.5% (active); in [11] it was -25.1% (active); in experiment [12], -59.1% (active). The growth in experiment [13] is 51.8% (inactive); in experiment [14] it was 26% (inactive); in experiment [15] it was -42.4% (active); in [16], 9.79% (active); in experiment [17], -56.5% (active); in experiment [18] it was 85.9% (inactive). Further, the growth in [19] is -85.3% (active); in [20] it was 82.6% (inactive).
On to `CC1=NN(C2=NC(=O)C(CC(=O)Nc3ccccc3C(F)(F)F)S2)C(c2ccc(N(C)C)cc2)C1` (stereo not given), for which the growth in experiment [1] is 63.6% (inactive); in experiment [2], 28.3% (inactive); in experiment [3] it was 61.8% (inactive); in [4], 66% (inactive); in experiment [5], 11.6% (inactive); in [6], 47.4% (inactive). In addition, the growth is 41.3% (inactive) in [7]; 40.2% (inactive) in experiment [8]; 58.1% (inactive) in experiment [9]; 47.7% (inactive) in experiment [10]; 17.1% (inactive) in experiment [11]; 40.8% (inactive) in experiment [12]. The growth in experiment [13] was 54.9% (inactive); in [14] it was 54.5% (inactive); in experiment [15] it was 49.3% (inactive); in experiment [16], 34.6% (inactive); in [17], 43.4% (inactive); in experiment [18] it was 41.4% (inactive). Also, the growth is 46.3% (inactive) in experiment [19] and 42% (inactive) in experiment [20].
In the case of `COc1ccc(N=Nc2c(N)nn3c(-c4cc5ccccc5oc4=O)ccnc23)cc1`, the growth is 61.9% (inactive) in experiment [1]; 51.5% (inactive) in experiment [2]; 49.3% (inactive) in experiment [3]; -3.18% (active) in experiment [4]; 10.1% (inactive) in [5]; 57.8% (inactive) in experiment [6]. The growth in experiment [7] is 34.5% (inactive); in [8], 15.2% (inactive); in experiment [9] it was 88.4% (inactive); in experiment [10], 59.5% (inactive); in experiment [11] it was 64.9% (inactive); in [12] it was 50.7% (inactive). Moreover, the growth is 33.6% (inactive) in [13]; 19.8% (inactive) in [14]; 28.5% (inactive) in experiment [15]; 70.7% (inactive) in experiment [16]; 24% (inactive) in experiment [17]; 47.7% (inactive) in experiment [18]. For the same molecule, the growth in experiment [19] is 57.2% (inactive); in experiment [20] it was 45.4% (inactive).
In the case of `CC1(C)CC(=O)C2=C(C1)OC(N)=C(c1nc3ccccc3[nH]1)C2c1ccc(Cl)cc1` (stereo not given), the growth in [1] was 74% (inactive) and 99.8% (inactive); in experiment [2] it was 61.5% (inactive) and 104% (inactive); in [3], 41.8% (inactive) and 97.3% (inactive); in [4], 79.1% (inactive) and 105% (inactive); in [5], 55% (inactive) and 106% (inactive); in experiment [6], 67.8% (inactive) and 102% (inactive). The growth in experiment [7] was 22.9% (inactive) and 103% (inactive); in experiment [8], 29.3% (inactive) and 106% (inactive); in [9], 97.4% (inactive) and 109% (inactive); in experiment [10], 85.6% (inactive) and 118% (inactive); in experiment [11], 39.8% (inactive) and 106% (inactive); in [12], 86.8% (inactive) and 115% (inactive). Besides, the growth in experiment [13] was 65.4% (inactive) and 124% (inactive); in experiment [14] it was 50% (inactive) and 99.9% (inactive); in experiment [15] it was 45.1% (inactive) and 112% (inactive); in experiment [16], 35.6% (inactive) and 107% (inactive); in experiment [17] it was -40.8% (active) and 104% (inactive); in experiment [18], -22.9% (active) and 94.3% (inactive). The growth in experiment [19] was 42.9% (inactive) and 107% (inactive); in experiment [20], 30.1% (inactive) and 109% (inactive).

Values taken from PubChem BioAssay (NCI).
